Shown are actives, neighbours in structure and some others; about 14% of the full set was active somewhere.
Lassa entry inh: inhibitors of Lassa virus binding or cell entry | Lassa virus pseudotype entry inhibition, cell reporter | Potency, µM (highest dose often 37.9 µM), for inactives: top-dose activity change, negative = inhibition, usual class: inhibitors | hit rate 1.2% among 300,000; calls by dose curve; tested in HEK293 cells; further: potency means the concentration at half of the fitted maximal effect; nearly all actives have a fitted effect of over 50% in size
Pf growth 48h: inhibits P. falciparum growth in the first generation, 48 h. hit rate 5.9% among 310,000. P. falciparum luciferase growth in erythrocytes, 48 h. Potency, µM (titrated, usually from 28.7 µM), inactives show top-dose activity change, negative = inhibition, hits mostly inhibitors; further: potency means the concentration at half of the fitted maximal effect
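A one-generation exposure of luciferase-tagged malaria parasites in RPMI 1640/Albumax erythrocyte culture, 37 C and 5% CO2. Inhibition is inferred from decreased luminescence after adding detection reagent.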
MARV entry inh: blocks Marburg virus binding to or entry into cells. AID 540276. Potency, µM (highest dose often 37.8 µM), inactives show at the highest dose activity change, negative = inhibition, hits mostly inhibitors. hit rate 1.8% among 300,000. Marburg virus pseudotyped entry inhibition, cell reporter; calls by dose curve; tested in HEK293 cells; further: potency means the concentration at half of the fitted maximal effect
HCV inhibitor: HCV inhibition | Huh7.5.1 HCVcc-Cre infection, luciferase reporter, 44 h | Potency, µM (titrated, usually from 41.8 µM), without a hit: at the highest dose activity change, negative = inhibition, actives largely listed as inhibitors | hit rate 3.4% among 340,000 | AID 651820; further: potency means the concentration at half of the fitted maximal effect
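Antiviral activity was scored by luciferase reporter output from cells infected with HCVcc-Cre (~0.5 moi) in presence of compound, 44 h infection period, cells seeded 1,000/well 4 h prior.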
Pf growth 96h: inhibits malaria parasite growth, 96 h; hit rate 6.9% among 320,000; Potency, µM (highest dose often 28.7 µM), without a hit: top-dose activity change, negative = inhibition, most hits filed as inhibitors; P. falciparum luciferase reporter growth, 96 h; AID 504834; further: potency means the concentration at half of the fitted maximal effect
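P. falciparum expressing integrated firefly luciferase grown in erythrocytes (2% hematocrit, 0.05% parasitemia final) with compounds for 96 hours at 37 C, 5% CO2. Growth inhibition read as loss of luminescence after adding luciferase detection reagent.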
HCMV antiviral: inhibitors of human cytomegalovirus; HFF cells, HCMV-luciferase reporter, 72 h; hits give low values; activity change, negative = inhibition, % at 57.5 µM; hit rate 4.5% among 410,000; AID 1259415; in the data active means activity change below about -60%; inconclusive means no clear call, values can overlap the other calls; inactive means above about -39%
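Inhibition of viral replication was scored as loss of reporter luminescence in HFFs infected with HCMV-luciferase (MOI 1 PFU/cell) for 72 h; compounds tested at 2 doses, normalized to buffer and Salinomycin controls.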
An asterisk follows results filed as active; ? = inconclusive; . = no result shown; [ ] = remark or other dose. Unless noted, the call rests on the fitted dose curve; in most records, active means well fitted inhibition curve with a large enough effect; inconclusive means small, poorly fitted or top-dose-only effect, or another doubt; inactive means no such curve, though single readings can be large or run the other way. On the % scale 0 is the no-effect control and ±100 the full control effect.

SMILES | Lassa entry inh | Pf growth 48h | MARV entry inh | HCV inhibitor | Pf growth 96h | HCMV antiviral
Cc1ccc(C(=O)c2ccccc2C(=O)OCC(=O)N2CC(C)CC(C)C2)cc1 (centres undefined) | . | 7.4µM* | . | 13% | 7.4µM* | -37
O=C(CSc1nc2[nH]ncc2c(=O)[nH]1)Nc1ccc(Cl)cc1 | -1% | 7% | -2%[46.1 µM] | 15% | 0% | -28
O=C(CSCc1cc(=O)n2nc(C3CC3)sc2n1)Nc1ccccc1Cl | 5%[46.1 µM] | ? | 2%[46.1 µM] | 3% | 3.3µM* | -27
CC(=O)c1c(C)oc2c1C(=O)c1ccccc1C2=O | -11% | ? | -2% | 8.9µM* | -29% | -72*
OC(CNCC1(N2CCCCC2)CCCCC1)COc1ccc(Cl)cc1Cl (centres undefined) | ? | 3.3µM* | ? | -22% | ? | -36
C#CCSC1=C(C#N)C(c2cccs2)C(C(=O)OCC)=C(C)N1 (centres undefined) | 5% | 10µM* | 0% | ? | 3% | 3
COc1ccccc1NC(=O)NC1CCCCCCC1 | -14%[46.1 µM] | -28% | 1%[46.1 µM] | -9% | 12µM* | ?
COc1ccc(N/C=C/C(=O)c2ccccc2)cc1 | . | 303% | . | -7% | 426% | 57
CCCn1c2ccccc2c2cnn(CC(=O)NCCc3ccc(OCC)c(OCC)c3)c(=O)c21 | 2%[46.1 µM] | . | . | . | . | -13
CCCCNc1cc(C)nc(NCc2ccccc2)n1 | 11µM* | 1.5µM* | 11µM* | ? | 0.83µM* | .
CC(=O)c1ccc2noc(-c3ccc(C)cc3)c2c1 | . | 400% | . | 11% | ? | 16
Cc1ccc(-c2[nH]nc(N)c2N=Nc2ccccc2C)cc1 | ? | ? | 8.2µM* | ? | 177% | -65*
CCCCn1c(SCc2ccc(Cl)cc2)nc2c1c(=O)[nH]c(=O)n2C | ? | 6.6µM* | ? | 7% | 2% | 34
CC(C)CC(=O)NC(=S)Nc1ccc(S(=O)(=O)Nc2nccs2)cc1 | -13% | -5% | 11% | 23% | 17% | -71*
CCc1nc2cccnc2n1-c1ccc(CC(=O)Nc2ccccc2Cl)cc1 | -13%[46.1 µM] | . | . | . | . | ?
Cc1ccc2c(c1)-c1c(cnn1CC(=O)N1CCN(c3ccccc3F)CC1)CO2 | . | . | -11%[46.1 µM] | . | . | -87*
CC(=O)c1ccc(N2CCN(C(=O)C3CCN(S(=O)(=O)c4c(C)noc4/C=C/c4ccc(C)cc4)CC3)CC2)cc1 | -1%[46.1 µM] | . | . | . | . | -24
COc1ccccc1NS(=O)(=O)c1cc(NC(=S)Nc2cc(C)cc(C)c2)ccc1Cl | -21% | -25% | ? | ? | ? | -82*
O=C(CCc1nc(-c2ccccc2)no1)NC1CCCCCC1 | . | 6% | . | ? | -1% | ?
COc1cccc(NC(=O)C2CCN(S(=O)(=O)c3cc(-c4noc(C)n4)ccc3C)CC2)c1 | ? | . | . | . | . | -72*
COC(=O)c1ccc(CN2C(=O)[C@@]3(CC(C)=CC[C@@H](C)O3)c3ccccc32)cc1 | . | . | -29%[14.2 µM] | . | . | .
COc1cc(C2CC(=O)Oc3c(C(CCN4CCOCC4)c4ccc(N(C)C)cc4)c(OC)cc(OC)c32)cc(OC)c1OC (centres undefined) | . | 12µM* | . | 13% | ? | 47
CC1=C(C(=O)N2CCCCCC2)CC(CC(=O)NCc2ccco2)C(=O)N1Cc1ccccc1 (centres undefined) | . | . | . | . | . | -11
COc1ccccc1CN1C(=O)C(Cc2ccccc2)ON=C1c1ncccc1C (centres undefined) | . | . | . | . | . | -39
CC(C)(C)C(=O)N1CCN(c2nc3ccc(Cl)cc3s2)CC1 | 7%[46.1 µM] | -5%[0.00184 µM] | 3%[46.1 µM] | -6% | 66% | .
SMILES | Lassa entry inh | Pf growth 48h | MARV entry inh | HCV inhibitor | Pf growth 96h | HCMV antiviral
CCCSc1sc(C(=O)OC)c(-c2cccs2)c1C#N | -26%[46.1 µM] | 10µM* | ? | ? | 10µM* | 2
Cc1nc2scc(-c3ccccc3)c2c(=O)o1 | -30% | 8% | 8%[46.1 µM] | 16% | ? | -23
CCC[C@H]1[C@@H](NC(=O)Nc2ccc(C)cc2)CC[C@@]23CCCN2C(=O)CCC[C@@H]13 | . | . | . | . | . | 40
Cc1cccc(OCC(=O)NNC(=O)c2cccs2)c1 | -15% | 14% | 7%[46.1 µM] | 11% | 0% | -38
COc1cc2nc(/C=C/c3cc(OC)c(OC)c(OC)c3)sc2cc1SC | ? | 2.6µM* | 7.1µM* | 10µM* | -102% | -32
CCC(C)Nc1nc(-c2cccc(OC)c2O)nc2ccccc12 (centres undefined) | ? | -15% | ? | 2.5µM* | ? | 55
Cn1c(-c2ccc(C#N)cc2)c(C#Cc2ccccc2)c2ccccc21 | . | . | . | 22µM* | . | 32
O=C(CSc1nc2ccccc2n1Cc1ccccc1Cl)N/N=C/c1ccccc1C(=O)O | . | ? | . | 13% | 5.2µM* | ?
Cc1cccc(/C=C/C(=O)c2ccc(NC3=NCCCS3)cc2)c1 | 2% | 18% | ? | 11µM* | 34% | -98*
O=C(O)c1cnn(-c2ccccc2)c1C(F)(F)F | 22% | 119% | ? | 20% | 33% | -80*
CCOc1ccc(NC(=O)c2cc3c(n(-c4ccc(OC)cc4)c2=O)CC(C)(C)CC3=O)cc1 | ? | . | ? | . | . | -1
CCOC(=O)c1c(C)[nH]c(C)c1C(=O)COC(=O)c1ccc(OC)cc1 | -11% | ? | 18%[14.2 µM] | -10% | ? | -36
